Measured values as given in PubChem BioAssay (NCATS).
Results filed as inconclusive are left out. Where a call stands in place of a potency, no number is given. Values without a mark were called inactive. Active and inactive are the calls of the source. The call rests on the fitted dose curve; in most records, active means well fitted inhibition curve with a large enough effect; inconclusive means small, poorly fitted or top-dose-only effect; inactive means flat fitted curve, though single readings scatter.

How the values were obtained:
[1] = system: ECU; assay: qHTS profiling for inhibitors of Plasmodium falciparum proliferation (AID 504749); further: potency means the concentration at half of the fitted maximal effect; settings: P. falciparum in erythrocytes, SYBR Green DNA, 72 h; series mostly up to 28.7 µM
Procedure, shortened: (§1)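 Infected RBCs, 0.3% parasitemia/2.5% Hct final; cpd 72 h, 37 C, 5% CO2; lysis buffer with saponin/triton/SYBR Green I, o/n RT dark; FI 485/535; norm. to artemisinin (0.29 uM) and DMSO.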

[2] = system: FAB9; assay: as above; settings: P. falciparum in erythrocytes, SYBR Green DNA, 72 h; series mostly up to 28.7 µM
Procedure, shortened: as §1

[3] = system: HB3; assay: as above; settings: P. falciparum in erythrocytes, SYBR Green DNA, 72 h; series mostly up to 28.7 µM
Procedure, shortened: as §1

[4] = system: JCK; assay: as above; settings: P. falciparum in erythrocytes, SYBR Green DNA, 72 h; series mostly up to 28.7 µM
Procedure, shortened: as §1

[5] = system: PC49; assay: as above; settings: P. falciparum in erythrocytes, SYBR Green DNA, 72 h; series mostly up to 28.7 µM
Procedure, shortened: as §1

[6] = system: W2; assay: as above; settings: P. falciparum in erythrocytes, SYBR Green DNA, 72 h; series mostly up to 28.7 µM
Procedure, shortened: as §1

[7] = system: CRL-7250; assay: Cytotoxic Profiling of Annotated Libraries Using Quantitative High-Throughput Screening (AID 1296008); settings: Five cell lines viability, CellTiter-Glo ATP luminescence, 48-72 h; max response: active compounds read low
Procedure, shortened: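 Cytotoxicity was measured as CellTiter-Glo ATP luminescence, read after 10 min at room temperature. Compound treatment of the cells lasted 48 or 72 hr at 37 degrees Celsius in a qHTS format.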

[8] = system: N140; assay: qHTS profiling for inhibitors of Plasmodium falciparum proliferation (AID 504749); further: potency means the concentration at half of the fitted maximal effect; settings: P. falciparum in erythrocytes, SYBR Green DNA, 72 h; series mostly up to 28.7 µM
Procedure, shortened: as §1

[9] = system: P93_24; assay: as above; settings: P. falciparum in erythrocytes, SYBR Green DNA, 72 h; series mostly up to 28.7 µM
Procedure, shortened: as §1

[10] = system: PAD; assay: as above; settings: P. falciparum in erythrocytes, SYBR Green DNA, 72 h; series mostly up to 28.7 µM
Procedure, shortened: as §1

[11] = system: PC15; assay: as above; settings: P. falciparum in erythrocytes, SYBR Green DNA, 72 h; series mostly up to 28.7 µM
Procedure, shortened: as §1

[12] = system: PC26; assay: as above; settings: P. falciparum in erythrocytes, SYBR Green DNA, 72 h; series mostly up to 28.7 µM
Procedure, shortened: as §1

[13] = system: TAB109; assay: as above; settings: P. falciparum in erythrocytes, SYBR Green DNA, 72 h; series mostly up to 28.7 µM
Procedure, shortened: as §1

[14] = system: TAB165; assay: as above; settings: P. falciparum in erythrocytes, SYBR Green DNA, 72 h; series mostly up to 28.7 µM
Procedure, shortened: as §1

[15] = system: GB4; assay: as above; settings: P. falciparum in erythrocytes, SYBR Green DNA, 72 h; series mostly up to 28.7 µM
Procedure, shortened: as §1

[16] = system: ICS; assay: as above; settings: P. falciparum in erythrocytes, SYBR Green DNA, 72 h; series mostly up to 28.7 µM
Procedure, shortened: as §1

[17] = system: P94_40; assay: as above; settings: P. falciparum in erythrocytes, SYBR Green DNA, 72 h; series mostly up to 28.7 µM
Procedure, shortened: as §1

[18] = system: SC27B; assay: as above; settings: P. falciparum in erythrocytes, SYBR Green DNA, 72 h; series mostly up to 28.7 µM
Procedure, shortened: as §1

[19] = system: TAB113; assay: as above; settings: P. falciparum in erythrocytes, SYBR Green DNA, 72 h; series mostly up to 28.7 µM
Procedure, shortened: as §1
Further: nearly all actives have a fitted effect of over 60% in size.

| SMILES | Potency [1] | Potency [2] | Potency [3] | Potency [4] | Potency [5] | Potency [6] | max response [7] [%] | Potency [8] | Potency [9] | Potency [10] | Potency [11] | Potency [12] | Potency [13] | Potency [14] | Potency [15] | Potency [16] | Potency [17] | Potency [18] | Potency [19] | outcome [7] |
| --- | --- | --- | --- | --- | --- | --- | --- | --- | --- | --- | --- | --- | --- | --- | --- | --- | --- | --- | --- | --- |
| c1ccc(CNCCNCc2ccccc2)cc1 | 11.2 µM (active) | inactive | inactive | inactive | 3.55 µM (active) | 4.26 µM (active) | -8.49 |  |  |  |  |  |  |  |  |  |  |  |  |  |
| C#C[C@]1(O)CC[C@H]2[C@@H]3CCc4cc(OC5CCCC5)ccc4[C@H]3CC[C@@]21C | inactive | inactive | inactive | inactive | inactive |  | 0.636 | inactive | inactive | inactive | inactive | inactive | inactive | inactive |  |  |  |  |  |  |
| CC(C)COC(=O)OCN1C(=O)CN(CCN2CC(=O)N(COC(=O)OCC(C)C)C(=O)C2)CC1=O | inactive | inactive | inactive | inactive | inactive | inactive |  | inactive | inactive | inactive | inactive | inactive | inactive | inactive | inactive | inactive | inactive | inactive | inactive |  |
| O=C1[C@H]2CCCC[C@H]2C(=O)N1CCCCN1CCN(c2nsc3ccccc23)CC1 | inactive | inactive |  | inactive | inactive | 15.1 µM (active) |  | inactive |  | inactive |  |  | inactive |  |  |  | inactive | inactive | inactive | inactive |
| C[C@]12CC[C@@H]3c4ccc(O)cc4CC[C@H]3[C@@H]1CC[C@@H]2O | inactive | inactive | inactive | inactive | inactive | inactive |  | inactive | inactive | inactive | inactive | inactive | inactive | inactive | inactive | inactive | inactive | inactive | inactive |  |
| CCCCOc1ccc(C(=O)CCN2CCCCC2)cc1 | inactive | inactive | inactive | inactive | inactive |  |  | inactive | inactive | inactive | inactive | inactive | inactive | inactive | inactive | inactive | inactive | inactive | inactive |  |
| CN1C(CCl)Nc2cc(Cl)c(S(N)(=O)=O)cc2S1(=O)=O (configuration not stated) | inactive | inactive | inactive | inactive | inactive | inactive |  | inactive | inactive | inactive | inactive | inactive | inactive | inactive | inactive | inactive | inactive | inactive | inactive |  |
| O=C(Nc1ccc(Oc2ccc(Cl)cc2)c(Cl)c1)c1cc(I)cc(I)c1O |  | inactive | inactive | inactive | inactive |  | -12.5 | inactive | inactive | inactive | inactive | inactive | inactive |  | inactive |  | inactive | inactive | inactive |  |
| CN1CCC(=C2c3ccccc3Sc3ccccc32)CC1 | 7.08 µM (active) |  |  | inactive | inactive | 2.13 µM (active) | -1.99 | 10 µM (active) | 10 µM (active) | 12.6 µM (active) |  |  | 11.2 µM (active) | 7.94 µM (active) | 3.38 µM (active) | 5.62 µM (active) | 10 µM (active) | 11.2 µM (active) | 11.2 µM (active) |  |
| Cc1ccc(O)c2ncccc12 |  | inactive | inactive | inactive | inactive |  | -10.3 |  | inactive | inactive | inactive | inactive |  |  |  |  |  | inactive |  |  |
| CN(C)CC/C=C1\c2ccccc2Sc2ccc(Cl)cc21 |  | 8.91 µM (active) |  |  | 11.2 µM (active) | 2.69 µM (active) | -3.17 | 12.6 µM (active) |  |  | 11.2 µM (active) |  |  | 7.94 µM (active) |  | 10 µM (active) | 10 µM (active) |  |  |  |
